Test [1] is described as follows: APR_HepG2_NuclearSize_72hr: Apredica 72-hour HepG2 Assay for Nuclear Size (AID 2282925). As to conditions: high-content imaging, actives raise or lower the signal. The method in brief: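 HepG2 cells dosed 72 h at 0.39–200 uM (10 concentrations, duplicate) in 0.5% v/v DMSO final. Fixed, Hoechst 33342-stained nuclei imaged; nuclear diameter measured by automated image analysis. Bidirectional fit versus DMSO.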

A short description of test [2]: ATG_CRE_CIS: Attagene CIS-FACTORIAL HepG2 Assay for human cAMP Responsive Element (CRE) binding protein 3 (AID 2282926). The following applies: HepG2 CRE cis-reporter, Attagene multiplexed mRNA; actives raise or lower the signal. The method in brief:
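Endogenous CRE-binding activity in HepG2 is reported through a cis-regulated transfected reporter. Following a day of exposure, mRNA levels are determined by reverse transcription PCR and fluorescent fragment analysis; fits run in both directions versus DMSO.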

The target in test [3] is CCAAT/enhancer-binding protein beta (Homo sapiens) (UniProt P17676). Kind of test: ATG_C_EBP_CIS: Attagene CIS-FACTORIAL HepG2 Assay for human CCAAT/Enhancer Binding Protein (C/EBP) beta (AID 2282927). The following applies: HepG2 Attagene cis-factorial transcription factor reporter; actives raise or lower the signal. The method in brief: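 HepG2, transient MRTU transfection, 24 h treatment. RT-PCR plus CE fluorescence; DMSO negative control, bidirectional fit.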

Test [4] can be described thus: ATG_CMV_CIS: Attagene CIS-FACTORIAL HepG2 Assay for human CMV (Internal Marker) (AID 2282928).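 Further: endpoint acts as a background internal control marker rather than a target.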 As to conditions: HepG2 CMV promoter reporter, transcription factor profiling; actives raise or lower the signal. The method in brief:
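HepG2 cells transiently transfected with multiple cis-regulated reporter units; 24 h compound exposure. Reporter mRNA quantified by RT-PCR, 6-FAM primer-extension labeling, HpaI digestion and capillary electrophoresis; bidirectional fitting against DMSO baseline.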

A short description of test [5]: ATG_DR4_LXR_CIS: Attagene CIS-FACTORIAL HepG2 Assay for human Liver X Receptor (LXR), DR4 submotif (AID 2282929). As to conditions: HepG2 Attagene DR4 cis-reporter, mRNA transcription; actives raise or lower the signal. The method in brief: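 Readout: reporter transcript fluorescence after RT-PCR and capillary electrophoresis, fitted bidirectionally against DMSO controls. Human HepG2 liver cells carried transiently transfected multiplexed reporter constructs; endogenous transcription factor activity measured 24 h post-dosing.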

Test [6] addresses Aryl hydrocarbon receptor (Homo sapiens) (UniProt P35869). Kind of test: ATG_Ahr_CIS: Attagene CIS-FACTORIAL HepG2 Assay for human Aryl Hydrocarbon Receptor (Ahr) (AID 2282930). As to conditions: HepG2 AhR cis-factorial reporter transcription; actives raise or lower the signal. Summed up: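 Endogenous factor activity is tracked through cis-promoter reporter units transfected into HepG2 cells. Transcript levels at 24 h are read by fluorescent RT-PCR and capillary electrophoresis, with activity in either direction scored relative to DMSO.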

A short description of test [7]: ATG_AP_1_CIS: Attagene CIS-FACTORIAL HepG2 Assay for human Activator Protein 1 (AP-1) (AID 2282931). As to conditions: HepG2 Attagene cis-factorial AP-1 reporter mRNA; actives raise or lower the signal. The method in brief:
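Reporter transcripts were measured 24 h after dosing by RT-PCR and capillary electrophoresis of fluorescent fragments. Cells: HepG2 carrying transfected cis-regulated reporter constructs reading endogenous factor activity. Gain or loss fitted against DMSO.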

A short description of test [8]: ATG_AP_2_CIS: Attagene CIS-FACTORIAL HepG2 Assay for human Activator Protein 2 (AP-2) (AID 2282932). The following applies: HepG2 AP-2 cis-reporter, Attagene transcription factor profiling; actives raise or lower the signal. Summed up: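 Multiplexed mRNA reporter assay in HepG2: cis-regulated units report endogenous factor activity after 24 h treatment. Fluorescence from capillary electrophoresis of RT-PCR products gives the signal, with DMSO as baseline.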

The nature of test [9]: ATG_BRE_CIS: Attagene CIS-FACTORIAL HepG2 Assay for human Bone Morphogenetic Protein (BMP) Response Element (BRE) (AID 2282933). The following applies: HepG2 BMP response element reporter, Attagene transcription factor profiling; actives raise or lower the signal. Summed up:
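HepG2 cells transiently transfected with multiplexed cis-element reporter units were dosed with chemical for 24 h. Reporter mRNA was measured by RT-PCR with fluorescent labelling, HpaI digestion and capillary electrophoresis; bidirectional fitting relative to DMSO.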

In test [10] the target is Transcription factor E2F1 (Homo sapiens) (UniProt Q01094). Kind of test: ATG_E2F_CIS: Attagene CIS-FACTORIAL HepG2 Assay for human E2F Transcription Factor 1 (AID 2282935). The following applies: HepG2 Attagene cis-reporter, E2F reporter RNA transcripts; actives raise or lower the signal. Summed up:
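Measures reporter transcript levels via RT-PCR with capillary electrophoresis detection in HepG2 cells harboring cis-regulated reporter units; 24 h post-dose; bidirectional curve fitting with DMSO as baseline.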

A short description of test [11]: ATG_E_Box_CIS: Attagene CIS-FACTORIAL HepG2 Assay for human Enhancer Box (E-box) (AID 2282936). The following applies: HepG2 E-box cis-reporter transcription, actives raise or lower the signal. Summed up:
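First, HepG2 cells receive multiple cis-regulated reporter constructs by transient transfection. Next, chemicals are applied for 24 h. Finally, reporter mRNA is quantified via RT-PCR and capillary electrophoresis, with DMSO as baseline.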

Test [12] in a line: ATG_M_61_CIS: Attagene CIS-FACTORIAL HepG2 Assay for M61 Transcription Factor (Internal Marker) (AID 2282937). The following applies: HepG2 Attagene CIS-FACTORIAL M61 internal marker reporter; actives raise or lower the signal. Summed up: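 Readout: fluorescent reporter mRNA fragments resolved by capillary electrophoresis after RT-PCR. Transiently transfected human HepG2 cells carried MRTU constructs reporting endogenous TF activity; 24 h chemical exposure; gain or loss of signal fitted relative to DMSO.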

A short description of test [13]: ATG_EGR_CIS: Attagene CIS-FACTORIAL HepG2 Assay for human Early Growth Response 1 (EGR1) (AID 2282938). The following applies: HepG2 Attagene CIS-FACTORIAL EGR reporter mRNA; actives raise or lower the signal. Summed up:
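Read-out: fluorescent reporter-mRNA fragments resolved by capillary electrophoresis after RT-PCR, 24 h post-dose in transiently transfected HepG2. Endogenous transcription-factor activity reported via cis-element-regulated reporter units; gain or loss fitted relative to DMSO.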

Test [14] can be described thus: ATG_M_19_CIS: Attagene CIS-FACTORIAL HepG2 Assay for M19 Transcription Factor (Internal Marker) (AID 2282939). The following applies: HepG2 Attagene CIS-FACTORIAL M19 internal marker reporter; actives raise or lower the signal. The method in brief:
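HepG2 cells transiently transfected with cis-regulated multiple reporter transcription units were dosed for 24 h; reporter mRNA was quantified by RT-PCR, 6-FAM primer-extension labelling, HpaI digestion and capillary electrophoresis, with bidirectional fitting against DMSO baseline.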

The nature of test [15]: ATG_ERE_CIS: Attagene CIS-FACTORIAL HepG2 Assay for Estrogen Response Element (ERE) (AID 2282940). The following applies: HepG2 ERE cis-reporter, Attagene RNA transcript; actives raise or lower the signal. Summed up:
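HepG2 cells transiently transfected with cis-promoter-driven multiplexed reporter transcription units report endogenous TF activity. After 24 h compound exposure, reporter mRNA is quantified by RT-PCR with capillary electrophoresis fluorescence; bidirectional fitting versus DMSO baseline.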

A short description of test [16]: ATG_Ets_CIS: Attagene CIS-FACTORIAL HepG2 Assay for human Erythroblast Transformation Specific (ETS) (AID 2282941). The following applies: HepG2 ETS cis-reporter transcription, actives raise or lower the signal. The method in brief: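 HepG2 cells transiently transfected with cis-promoter reporter transcription units were dosed for 24 h; reporter mRNA was measured by RT-PCR, 6-FAM primer extension, HpaI digestion and capillary electrophoresis, with bidirectional fitting against DMSO baseline.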

In test [17] the target is Hepatocyte nuclear factor 3-beta (Homo sapiens) (UniProt Q9Y261). As to the kind of experiment: ATG_FoxA2_CIS: Attagene CIS-FACTORIAL HepG2 Assay for human Forkhead box A2 (FOXA2) (AID 2282942). As to conditions: HepG2 cis-reporter transcription factor activity, 24 h; actives raise or lower the signal. Summed up: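 Readout: fluorescent reporter transcripts resolved by capillary electrophoresis after RT-PCR. Transiently transfected HepG2, 24 h compound exposure, endogenous TF activity at cis promoter elements. Gain or loss of signal fitted relative to DMSO.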

Test [18] can be described thus: ATG_FoxO_CIS: Attagene CIS-FACTORIAL HepG2 Assay for human Forkhead box O (FoxO) (AID 2282943). As to conditions: HepG2 Attagene cis-reporter, FoxO element, mRNA; actives raise or lower the signal. Summed up: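 Transfected HepG2 reporter cells exposed to test chemical for 24 h; reporter RNA measured by reverse transcription, PCR and fluorescent capillary electrophoresis; curves fitted for increases and decreases against DMSO.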

Test [19] can be described thus: ATG_GATA_CIS: Attagene CIS-FACTORIAL HepG2 Assay for human GATA Binding Protein (AID 2282944). The following applies: HepG2 GATA cis-element reporter, Attagene multiplex mRNA; actives raise or lower the signal. Summed up: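 HepG2 cells transiently transfected with multiplexed cis-element reporter units reflecting endogenous transcription factor activity; reporter mRNA measured after 24 h dosing by RT-PCR, 6-FAM labeling, HpaI digestion and capillary electrophoresis. Bidirectional fitting versus DMSO baseline.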

Test [20] addresses Retinoic acid receptor alpha (Homo sapiens) (UniProt P10276). Kind of test: ATG_DR5_RAR_CIS: Attagene CIS-FACTORIAL HepG2 Assay for human Retinoic Acid Receptor Alpha (RARE), DR5 submotif (AID 2282934). As to conditions: HepG2 Attagene cis-factorial RARE DR5 reporter, mRNA; actives raise or lower the signal. Summed up:
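After 24 h of chemical exposure, transiently transfected HepG2 cells were lysed for total RNA; the DR5-regulated reporter transcript was quantified via RT-PCR and capillary electrophoresis, with activity fitted bidirectionally against DMSO.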

These results are taken from PubChem BioAssay (EPA / NIEHS).

One may read the AC50 as the concentration at which the activity in the assay is half-maximal.

Calls of active or inactive are those of the source. How the source made its calls: active means hit-call score of the fitted dose curve at least 0.9, where 1 is the maximum; inactive means score below 0.9.

Hepatocyte nuclear factor 3-beta (Homo sapiens), sequence (Q9Y261 whole entry, looked up): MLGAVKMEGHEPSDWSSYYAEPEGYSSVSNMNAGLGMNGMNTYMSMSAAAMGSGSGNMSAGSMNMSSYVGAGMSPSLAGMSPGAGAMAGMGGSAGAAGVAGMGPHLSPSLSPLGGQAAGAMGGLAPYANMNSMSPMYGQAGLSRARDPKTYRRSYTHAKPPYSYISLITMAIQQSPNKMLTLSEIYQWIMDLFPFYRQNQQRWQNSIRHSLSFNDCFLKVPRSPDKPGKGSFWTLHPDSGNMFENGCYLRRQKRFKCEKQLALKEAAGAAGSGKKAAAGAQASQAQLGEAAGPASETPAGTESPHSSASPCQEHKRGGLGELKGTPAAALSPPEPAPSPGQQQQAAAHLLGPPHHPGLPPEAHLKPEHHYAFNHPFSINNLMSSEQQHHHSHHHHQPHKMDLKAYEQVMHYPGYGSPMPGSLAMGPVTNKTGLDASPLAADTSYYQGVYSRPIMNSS
CCAAT/enhancer-binding protein beta (Homo sapiens), sequence (P17676 whole entry, looked up): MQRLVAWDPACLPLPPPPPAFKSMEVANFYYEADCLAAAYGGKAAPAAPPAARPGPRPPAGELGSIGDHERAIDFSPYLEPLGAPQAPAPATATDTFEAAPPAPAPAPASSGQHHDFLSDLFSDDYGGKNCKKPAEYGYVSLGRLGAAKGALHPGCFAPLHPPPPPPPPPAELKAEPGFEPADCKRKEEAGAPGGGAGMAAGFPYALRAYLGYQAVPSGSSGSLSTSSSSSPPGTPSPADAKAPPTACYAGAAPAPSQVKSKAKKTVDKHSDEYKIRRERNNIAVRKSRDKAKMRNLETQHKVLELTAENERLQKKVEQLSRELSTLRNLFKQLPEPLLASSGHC
Transcription factor E2F1 (Homo sapiens), sequence (Q01094 whole entry, looked up): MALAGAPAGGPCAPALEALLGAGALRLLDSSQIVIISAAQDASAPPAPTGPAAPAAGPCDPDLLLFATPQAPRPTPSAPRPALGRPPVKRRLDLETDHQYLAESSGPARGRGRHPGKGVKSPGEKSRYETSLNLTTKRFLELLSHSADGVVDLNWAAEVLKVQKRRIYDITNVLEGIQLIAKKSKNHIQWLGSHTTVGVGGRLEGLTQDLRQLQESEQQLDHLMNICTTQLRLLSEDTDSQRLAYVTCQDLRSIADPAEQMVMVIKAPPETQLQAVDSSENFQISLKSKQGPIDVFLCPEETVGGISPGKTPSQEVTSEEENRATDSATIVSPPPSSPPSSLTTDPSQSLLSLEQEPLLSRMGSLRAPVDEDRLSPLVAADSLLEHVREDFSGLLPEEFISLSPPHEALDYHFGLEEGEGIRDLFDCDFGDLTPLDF
Aryl hydrocarbon receptor (Homo sapiens), sequence (P35869 whole entry, looked up): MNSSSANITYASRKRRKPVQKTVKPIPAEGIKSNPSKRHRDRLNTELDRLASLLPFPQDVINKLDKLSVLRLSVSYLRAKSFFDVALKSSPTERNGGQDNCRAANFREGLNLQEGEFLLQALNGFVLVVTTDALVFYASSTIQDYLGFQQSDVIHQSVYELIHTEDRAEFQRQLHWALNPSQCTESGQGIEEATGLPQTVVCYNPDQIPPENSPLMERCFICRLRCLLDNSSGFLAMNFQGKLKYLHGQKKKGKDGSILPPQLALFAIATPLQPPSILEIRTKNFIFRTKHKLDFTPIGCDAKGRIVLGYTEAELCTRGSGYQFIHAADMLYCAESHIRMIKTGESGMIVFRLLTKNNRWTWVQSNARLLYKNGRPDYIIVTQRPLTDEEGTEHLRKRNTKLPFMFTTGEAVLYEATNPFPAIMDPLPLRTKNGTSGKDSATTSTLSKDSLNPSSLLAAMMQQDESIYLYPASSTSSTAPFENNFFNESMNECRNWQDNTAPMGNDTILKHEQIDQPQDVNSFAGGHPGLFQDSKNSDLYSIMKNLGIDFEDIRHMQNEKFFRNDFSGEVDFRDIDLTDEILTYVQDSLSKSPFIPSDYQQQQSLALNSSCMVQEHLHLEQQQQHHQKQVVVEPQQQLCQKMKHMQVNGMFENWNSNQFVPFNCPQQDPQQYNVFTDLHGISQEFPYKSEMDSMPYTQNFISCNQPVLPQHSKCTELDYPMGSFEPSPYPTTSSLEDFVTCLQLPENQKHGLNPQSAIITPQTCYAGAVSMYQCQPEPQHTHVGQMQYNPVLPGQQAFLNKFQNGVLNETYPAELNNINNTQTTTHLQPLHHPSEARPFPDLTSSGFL
Retinoic acid receptor alpha (Homo sapiens), sequence (P10276 whole entry, looked up): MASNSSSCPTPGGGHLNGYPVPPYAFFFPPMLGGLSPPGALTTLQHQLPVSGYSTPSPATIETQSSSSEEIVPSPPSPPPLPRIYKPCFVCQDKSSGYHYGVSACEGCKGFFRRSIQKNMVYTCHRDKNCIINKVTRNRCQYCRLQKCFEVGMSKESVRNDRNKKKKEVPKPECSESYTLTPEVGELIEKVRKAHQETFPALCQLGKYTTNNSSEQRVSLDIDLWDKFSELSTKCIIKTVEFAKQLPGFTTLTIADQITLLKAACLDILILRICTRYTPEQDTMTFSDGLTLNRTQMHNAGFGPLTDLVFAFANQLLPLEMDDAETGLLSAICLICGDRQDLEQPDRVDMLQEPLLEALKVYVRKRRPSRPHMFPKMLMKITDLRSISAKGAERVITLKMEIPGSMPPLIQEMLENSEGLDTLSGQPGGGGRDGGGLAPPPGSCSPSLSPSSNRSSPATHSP

For `CCCCC(CC)CN1C(=O)C2C3C=CC(C3)C2C1=O` (stereo unspecified), the compound was called inactive in [1], in test [2], in test [3], in test [4], in test [6] and in [8]. For the same compound, the compound was called inactive in [10], in test [11], in test [12], in test [13], in test [14] and in test [15]. In addition, the outcome in [16], in [17], in test [18] and in [19] was inactive. Also, the AC50 in test [5] is 85.4 µM (active); in test [7], 69.6 µM (active); in test [9] it was 45.3 µM (active).

Regarding `CCCCC(CC)COC(=O)c1ccccc1C(=O)O` (stereo unspecified), the compound was called inactive in test [1], in test [2], in test [3], in test [4], in test [5] and in test [8]. The compound was classed as inactive in [9], in [10], in test [11], in test [12], in test [14] and in test [16]. For the same compound, the call in test [17] and in test [18] was inactive.

Consider `CCCOC(=O)NCCCN(C)C`, for which the result in test [1], in test [2], in test [3], in [4], in test [5] and in [6] was inactive. The call in test [8], in test [9], in test [20], in [10], in test [11] and in test [12] was inactive. Also, the call in [14], in test [16], in [17] and in test [18] was inactive.

As to `C#C[C@]1(O)CC[C@H]2[C@@H]3CCC4=CC(=O)CC[C@@H]4[C@H]3CC[C@@]21CC`, the compound was called inactive in test [1], in test [2], in [3], in test [4], in [5] and in test [6]. Moreover, the compound was called inactive in [8], in test [9], in test [10], in test [11], in test [12] and in test [14]. In addition, the outcome in test [16], in [17] and in [18] was inactive.

`COC(=O)c1ccc(I)cc1S(=O)(=O)NC(=O)Nc1nc(C)nc(OC)n1`: the result in test [1], in test [2], in test [3], in [4], in test [5] and in test [6] was inactive. In addition, the outcome in [8], in [9], in [10], in test [11], in test [12] and in test [14] was inactive. For the same compound, the outcome in [16], in [17], in [18] and in [19] was inactive.

`CCCN(CCC)C(=O)SCC`: the call in [1], in [2], in test [3], in test [4], in test [5] and in [6] was inactive. The call in test [8], in test [9], in [10], in test [11], in test [12] and in test [14] was inactive. Further, the compound was called inactive in [15], in test [16], in [17] and in [18].
